# Screening results from PubChem BioAssay.
# HepG2 viability: qHTS for Inhibitors of TGF-b: Cytotox Counterscreen; 0.76% of 410,000 active; HepG2 CAGA-GFP viability, ATP luminescence, 18 h; AID 588856, 2011; Potency, µM (top dose mostly 46.1 µM), without a hit: top-dose activity change, negative = cytotoxicity, usual class: cytotoxic
#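 HepG2 CAGA-GFP cells (1000/well, DMEM with 1% FBS) received compound, then TGF-beta at 500 pg/mL final, and were incubated 18 hours at 37 degrees C. Viability was read by CellTiter-Glo luminescence. Media-only wells were set as complete cell-killing and DMSO as no toxicity.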
# ATXN2 expr inh: Primary qHTS for Inhibitors of ATXN expression; HEK-293 ATXN2-luciferase reporter, luminescence, 24 h; Potency, µM (series often up to 57 µM), for the others: at the highest dose activity change, negative = inhibition, most hits filed as inhibitors; 0.72% of 360,000 active; further: on the % scale 0 is the no-effect control and ±100 the full control effect; nearly all actives have a fitted effect of over 55% in size
#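 qHTS (up to 57 uM final) was run with 24 h compound exposure of reporter cells at 37 °C. Each well was multiplexed: SteadyGlo luminescence measured ATXN2-luciferase expression after a fluorogenic Gly-Phe-AFC viability readout (25 uM final).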
# ATXN viability: Viability Counterscreen for Primary qHTS for Inhibitors of ATXN expression | AID 651635, 2014 | S2 cells (HEK-293 line with an ATXN2-luciferase reporter) viability, CellTiter-Fluor protease fluorescence, 24 h | Potency, µM (titrated, usually from 56.7 µM), actives largely listed as cytotoxic | 0.49% of 400,000 active; further: nearly all actives have a fitted effect of over 40% in size
# TGFb inhibitor: qHTS for Inhibitors of TGF-b; 1.2% of 410,000 active; Potency, µM (titrated, usually from 46.1 µM), without a hit: at the top dose activity, negative = inhibition, actives largely listed as inhibitors; HepG2 CAGA-GFP TGF-b/SMAD3 reporter, GFP fluorescence, 18 h; TGF-beta stimulated, 500 pg/mL final; further: on the % scale 0 is the no-effect control and ±100 the full control effect; nearly all actives have a fitted effect of over 65% in size
#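 HEPG2 CAGA-GFP, 1000 cells/well; 2 h settle, 37 C; cpd via pin tool; TGF-b 500 pg/mL final; 18 h, 37 C; GFP imaging ex488/em500-530; %Activity normalised to -TGF-b and +DMSO controls; CRC fit, curve class.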
# * hit, by the source's call; i = inactive; u = inconclusive; x = no result shown. Sampled rows, rich in hits. Any-hit rate of the full collection: about 2.3%. The call rests on the fitted dose curve; in most records, active means well fitted curve in the direction sought with a large enough effect; inconclusive means small, poorly fitted or top-dose-only effect, or another doubt; inactive means no such curve, though single readings can be large; an effect the other way counts as inactive or inconclusive. Potency means the concentration at half of the fitted maximal effect.
SMILES,HepG2 viability,ATXN2 expr inh,ATXN viability,TGFb inhibitor
COC(=O)C1=C(C(=O)OC)[C@]2([C@@H]3CC=CCN[C@@H](Cc4ccccc4)C(=O)N3Cc3ccccc3)C=C[C@H]1O2,-23%,-10%,i,u
Cc1ccc2c(/C=C/c3ccc(N(C)C)cc3)ccnc2c1,-33%,x,x,u
CCN1CCN(C(=O)c2cc(NC(=O)COC)cc3nc(-c4ccncc4)n(C)c23)CC1,x,x,i,x
CCn1c(SCC(=O)NCc2ccco2)nnc1-c1cccc(N(C)C)c1,11%,x,x,3%
CC(C)NC(=O)N(C)C[C@H]1Oc2c(NC(=O)Cc3ccccc3)cccc2C(=O)N([C@H](C)CO)C[C@@H]1C,-33%,1%,i,17%
CCC1C(c2ccccc2)N(C)C(c2ccccc2)CC1(O)c1ccccc1 (centres undefined),13µM*,-6%,u,u
CCOc1ccc(C2c3c(-c4ccc(C)cc4)n[nH]c3C(=O)N2c2ccc(Cl)cc2)cc1 (centres undefined),13µM*,-28%,x,4.5µM*
CCc1nc2cc(C(=O)N(C)C3CCOC3)cc(NC(=O)c3ccccc3OC)c2n1C (centres undefined),x,x,i,x
CCN1CCN(Cc2ccc(NC(=O)c3cc(NC(=O)c4cc(C)on4)cc(OC)c3)cc2C(F)(F)F)CC1,-37%,u,u,u
S=c1[nH]cnc2sc(Nc3ccccc3)nc12,11%,x,11µM*,1%
CCOc1ccc2nc3cc(N=Nc4ccc(N)nc4N)ccc3c(N)c2c1,14µM*,u,x,u
CC[N+](CC)(CC)CC(=O)Nc1ccc(SC(F)F)cc1,10%,-25%,i,2%
CC(C)=CCc1c(O)cc2oc3c(CC=C(C)C)c(O)c(O)c(CC=C(C)C)c3c(=O)c2c1O,8.9µM*,u,u,6.3µM*
Cc1cc(N(C)C)cc(C)c1C=O,-8%,x,x,-16%
CCCOc1ccc(NC(=O)CC2C(=O)N(c3ccccc3)C(=O)N2Cc2ccc(F)cc2)cc1 (centres undefined),-69%,x,x,10µM*
CCCCCCCCNC(=S)NCCN1CCCCC1,-23%,x,25µM*,u
Cc1cccc2cc(CN(CC3CCCO3)C(=O)C3CC3)c(N(C)C)nc12 (centres undefined),x,x,i,x
CCOc1ccc(CCN2C(=S)N([C@@H](Cc3ccc(O)cc3)CN3CCCC3CN3C(=S)NC[C@@H]3Cc3ccc(O)cc3)C[C@@H]2CC(C)C)cc1 (some centres undefined),0%,u,i,u
Cc1ncoc1C(=O)N1CCOc2ccc(CN3CCN(c4ccccn4)CC3)cc2C1,x,x,i,x
CCOc1ccc(NC(=O)CCCc2cc(-c3ccc(OCC)cc3)on2)cc1,-1%,u,u,22%
Cc1ccc(C)c(N2CCN(CCCNC(=O)Cn3cccc3C(=O)c3ccccc3)CC2)c1,-35%,u,17µM*,-14%
COc1cccc(NC(CNS(=O)(=O)c2ccc(C)cc2)c2ccccc2)c1 (centres undefined),-94%,u,u,14µM*
CCOCN(C(=O)Cn1cnc2cc(C)c(C)cc21)c1c(C)cccc1CC,-20%,-19%,28µM*,-29%
COc1cc(-c2nc(CCNC(=O)c3ccco3)cs2)cc(OC)c1OC,-4%,-7%,i,5%
CCCC[n+]1ccn(C2=C([O-])c3ccccc3C(=O)/C2=N\S(=O)(=O)c2ccccc2)c1,11µM*,u,u,8.9µM*
SMILES,HepG2 viability,ATXN2 expr inh,ATXN viability,TGFb inhibitor
COc1cc(OC)c(OC)cc1CN1CCCC(c2nc(C)ncc2-c2ccc(F)cc2)C1 (centres undefined),x,x,i,x
COc1cc2c(=O)[nH]c3cc([N+](=O)[O-])ccc3c2cc1[N+](=O)[O-],-2%,x,i,3%
CCCCN1C(=O)C(=O)c2cc(Cl)ccc21,-86%,u,u,13µM*
Cc1cc2c(=Cc3ccc(N(C)C)cc3)c3ccccc3n2[n+]1C,-29%,10µM*,u,6.3µM*
C=C1C(=O)OC2C1CCC(C)C1C=CC(=O)C12C (centres undefined),-1%,u,u,u
COc1cccc(C(=O)Nc2nnc(-c3ccc(Cl)cc3)o2)c1,-45%,u,x,-57%
CN(C)c1ccc(CCc2ccnc3ccccc23)cc1,-32%,x,x,0%
CCCCOc1ccc(CSC(=N)N)cc1Cl,-176%,25µM*,u,u
CN(C)S(=O)(=O)c1ccc(-c2csc(N/N=C/c3ccc(O)cc3)n2)cc1,13µM*,u,x,u
CC(=O)O[C@H]1[C@H](O)[C@H](Oc2c(O)c(C)c3c4c2[C@@H](C)CC[C@@H]4[C@@H](C)C[C@H]3C=C(C)C)O[C@@H](C)[C@H]1O,-114%,u,u,11µM*
O=C(c1cccc(Cl)c1)N1CCCC(Cn2cc(C(=O)N3CCCC3)nn2)C1 (centres undefined),x,x,i,x
CC(C)(C)c1cnc(CSc2cnc(NC(=O)C3CCNCC3)s2)o1,x,0.31µM*,x,x
CC(C)C(N)c1csc(NC(=O)Nc2ccc(OC(F)(F)F)cc2)n1 (centres undefined),20µM*,u,20µM*,20µM*
Cc1onc(-c2ccccc2)c1C(=O)Cl,x,0%,i,x
COC(=O)c1ccccc1-c1cc(C)cc2c1OC(CNC(=O)c1occc1C)C2 (centres undefined),x,x,i,x
Cn1c2ccccc2c(=O)c2c(=O)n(Cc3ccco3)c(-c3ccc(F)cc3)nc21,20µM*,-18%,i,-13%
O=[N+]([O-])C(/C=C(\Cl)[N+](=O)[O-])=C1N(Cc2ccc(Cl)nc2)CCN1Cc1ccc(Cl)nc1,20µM*,-12%,i,u
O=C(NCCc1nc2ccccc2n1CCCOc1ccccc1)C1CCCCC1,-9%,x,x,u
CCC(=O)N1CCN(c2ccccc2NC(=O)c2ccc([N+](=O)[O-])o2)CC1,-150%,-32%,i,16µM*
CN(CC(=O)O)c1ccc(/C=C/c2ccnc3ccccc23)cc1,-49%,x,x,u
CCOc1ccc(NCc2cccn2-c2nnc(N3CCC(C(=O)NCCCN4CCCCC4CC)CC3)s2)cc1 (centres undefined),14µM*,x,x,-20%
CC(NC(CCc1ccccc1)C(=O)O)C(=O)N1C(=O)N(C)CC1C(=O)O (centres undefined),x,12%,i,x
COCCCNC1=C(Cl)C(=O)c2ccccc2C1=O,-71%,u,i,u
O=C1NC(c2ccccc2)(c2ccccc2)C(=O)N1COP(=O)(O)O,x,8%,i,x
N#Cc1nc(-c2cccs2)oc1NCc1ccc2c(c1)OCO2,7.9µM*,10%,i,-1%
SMILES,HepG2 viability,ATXN2 expr inh,ATXN viability,TGFb inhibitor
CCN(CC)CCNC(=O)c1ccc(NC(=O)c2cn(-c3ccccc3)nc2-c2cccs2)cc1,11µM*,u,x,u
Cc1ccccc1Cn1c(SCc2ccc(C(=O)N3CCCCC3)cc2)nc2ccncc21,-30%,-13%,i,13µM*
COc1ccc(-n2cc(CNC3CCN(C)CC3)c(-c3cccc(F)c3)n2)cc1,11µM*,u,i,u
Cc1ccc(OCCn2c(=S)[nH]c3ccccc32)c(C(C)C)c1,-116%,-22%,u,16µM*
C[C@H]1CN([C@@H](C)CO)C(=O)c2cccc(NC(=O)Nc3ccc(C(F)(F)F)cc3)c2O[C@@H]1CN(C)Cc1ccc(Cl)c(Cl)c1,13µM*,0%,14µM*,u
COc1ccc(C(=O)N/N=C(\C)c2ccccn2)cc1OC,-48%,u,u,u
COc1cccc(Nc2nc3ccccc3nc2NS(=O)(=O)c2ccc(NC(C)=O)cc2)c1,-70%,-1%,i,u
CCCNC(=O)c1ccc2c(c1)sc1nc(-c3ccc(C)cc3)cn12,1%,x,x,-16%
O=C(Nc1ncc(Cc2ccccc2)s1)C1CCN(C(=O)c2ccco2)CC1,-3%,x,x,3%
